Laboratory results: PubChem BioAssay AID686934 (National Center for Advancing Translational Sciences (NCATS), 2013)
Results filed as inconclusive are left out. Active and inactive are the calls of the source. The call rests on the fitted dose curve; in most records, active means well fitted curve in the direction sought with a large enough effect; inconclusive means small, poorly fitted or top-dose-only effect, or another doubt; inactive means no such curve, though single readings can be large or run the other way.

Experiment: qHTS screen for small molecules that inhibit ELG1-dependent DNA repair: SAR in Cell-Based Luciferin Counter Assay
Details: cell-based luciferase counter-screen, luminescence; series mostly up to 45.7 µM; activity change, negative = inhibition: at the top concentration
Source text: Cancer cells divide rapidly compared to normal cells in the body. During cell division, cancer cells need to duplicate their genome by DNA replication. The failure of genome duplication leads to cancer cells' death. Therefore, inhibitors of DNA replication could specifically kill cancer cells. Based on this concept, many chemotherapeutic agents were developed and have been used to treat cancer patients. However, there are a limited number of agents available in the clinical setting, and some of those that do exist have low efficacy and severe side effects. Therefore, if we can find the compounds that effectively block DNA replication either by directly damaging DNA or by inhibiting other cellular mechanisms, the options for cancer treatment will be broadened. With this in mind, we developed a quantitative high-throughput ELG1-luciferase reporter gene assay. Small molecules that specifically block ELG1 function in response to DNA damage can be identified by monitoring the suppression of luciferase activity. Since ELG1 defines a pathway for repairing DNA damage, agents blocking ELG1 function can be used to sensitize cancer cells to chemotherapeutic agents whose mechanism of action involves the induction of DNA damage. This assays is a counterscreen, that is more specifically, a cell-based luciferase assay following treatment with putative ELG1 antagonists to eliminate luciferase enhancers/inhibitors NIH Molecular Libraries Probe Production Network [MLPCN] NIH Chemical Genomics Center [NCGC] MLPCN Grant: R03 MH092164 Assay Provider: Kyungjae Myung, NHGRI, NIH
3 uL of substrate reagent will be pipetted into each well in 1536-well white, solid-bottom plates using a FRD dispenser, followed by addition of 23 nL of DMSO or compounds by pintool. After compound addition, 1 µL of luciferase will be added into the wells. The plates will be read in a ViewLux CCD-based plate reader.

Compound	activity change, negative = inhibition
CCCC(=O)O[C@@H]1[C@@H](C)[C@@]2(O)[C@@H](C=C(CO)C[C@]3(O)C(=O)C(C)=C[C@@H]23)[C@@H]2C(C)(C)[C@]12OC(=O)CCC	64.7% (inactive)
CC(=O)OCC1=C[C@H]2[C@@H]3C(C)(C)[C@]3(OC(=O)Cc3ccccc3)C[C@@H](C)[C@]2(O)[C@@H]2C=C(C)C(=O)[C@@]2(O)C1	51.3% (inactive)
CN[C@@H]1C[C@@]2(C)O[C@@H]([C@@H]1OC)n1c3ccccc3c3c4c(c5c6ccccc6n2c5c31)C(=O)NC4	-73.1% (inactive)
CCCCCC1C(=O)O[C@H](C)[C@@H](NC(=O)c2cccc(NC=O)c2O)C(=O)OC(C)C1OC(=O)CC(C)C (stereo partly specified)	4.59% (inactive)
CCCSc1ccc2nc(NC(=O)OC)[nH]c2c1	64.3% (inactive)
O=C(CCl)c1ccc(O)c(O)c1	-10.9% (inactive)
